Assay results taken from PubChem BioAssay (NCATS).
Calls of active or inactive are those of the source. Calls come from the whole dose curve; as a rule, active = well fitted cell-killing curve with a large enough effect; inconclusive = small, poorly fitted or top-dose-only effect; inactive = flat fitted curve, though single readings scatter.

assay: MultiTox-Fluor Cytotoxicity Assay - LYMP1-003 - Live Cells (AID 962); conditions: LYMP1-003 lymphoblastoid cells, MultiTox-Fluor live-cell protease fluorescence; series mostly up to 92.2 µM; activity change, negative = fewer live cells: at the top concentration;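 note: 0% = DMSO only and full loss = 92 µM tetraoctylammonium bromide; cytotoxic hits lower the live-cell protease signal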
Source text: NIH Chemical Genomics Center [NCGC]
NIH Molecular Libraries Screening Centers Network [MLSCN]
National Institutes of Environmental Health Sciences [NIEHS]
National Toxicology Program [NTP]
We have developed a 1536-well cell-based assay for quantitative high throughput screening (qHTS) against a number of cell lines to determine in vitro cytotoxicity of small molecules. This particular assay uses a human lymphoblastoid cell line (LYMP1-003) purchased from Coriell Institute.
NCGC Assay Protocol Summary:
The MultiTox-Fluor Cytotoxicity Assay (Promega) is a homogeneous method to simultaneously measure the relative number of live and dead cells in culture by detecting changes in cell membrane integrity. There are two fluorogenic peptide substrates in the assay reagent. Viable cells are determined when the cell-permeant substrate (GF-AFC) enters the cell and is cleaved by protease from live cells resulting in liberated fluorophore. This live-cell protease activity restricted to viable cells is proportional to cell number. The dead cells are determined by using fluorogenic cell-impermeant peptide substrate (bis-AAF-R110) which cleaved by dead cell proteases leaking from damaged cell membrane.
Using the MultiTox-Fluor Cytotoxicity Assay, the relative number of live cells was measured in the lymphoblastoid cell line with complete culture medium following compound treatment for 16 hours. The assay was performed in opaque black Kalypsys 1536-well plates. In the screen, tetraoctylammonium bromide was used as positive control. Library compounds were measured for their ability to cause acute toxicity in the cell line, as reflected by a decrease in live cell protease activity, in a concentration-dependent manner. […] AC50 values were determined from concentration-response data modeled with the standard Hill equation.
qHTS protocol for MultiTox-Fluor Cytotoxicity assay
[Step] [Parameter] [Value] [Description]
1. Reagent; 5 uL; 2500 lymphoblastoid cells/well
2. Time; 5 hr; 37 C incubation
4. Controls; 23 nL; Tetraoctylammonium bromide 6.4pM to 92 uM
5. Time; 16 hr; 37 C incubation
6. Reagent; 5 uL; MuliTox-Fluor Assay reagent
7. Time; 60 min; Room Temperature
8. Detection; live-cell fluorescence (Ex/Em=405/510); EnVision plate reader
Keywords: cell viability, cytotoxicity, lymphoblastoid cell line, fluorescence, NTPHTS, NTPHTS_NCGC, NIEHS, EPA, DSSTox, MLSMR, MLSCN, NIH Roadmap, qHTS, NCGC

SMILES | activity change, negative = fewer live cells | outcome
Nc1ccn([C@H]2CS[C@@H](CO)O2)c(=O)n1 | -7.49% (inactive) | 
CCCCCCCC/C=C\CCCCCCCC(=O)O | -4.66% (inactive) | 
CC1=C2[C@@H]([C@H](C)CC[C@H]2/C=C(\C)C(=O)O)[C@H](O)C1 | -2.92% (inactive) | 
CCOc1ccc2c(c1)C(C)=CC(C)(C)N2 | -3.18% (inactive) | 
CC1=C(/C=C/C(C)=C/C=C/C(C)=C/CO)C(C)(C)CCC1 | -11.2% (inactive) | 
CCOC(C)=O | -3.84% (inactive) | 
Cc1ccccc1 |  | inactive
CCCCC/C=C\C/C=C\CCCCCCCC(=O)O | -3.86% (inactive) | 
IC(I)I | -9.35% (inactive) | 
CCCCCCCC(=O)O |  | inactive
O=CCCCC=O | -27.3% (inactive) | 
O=C(O)CCC(=O)C(=O)O | -7.49% (inactive) | 
CC(O)CO (stereo not given) |  | inactive
CC(C)=O | -4.43% (inactive) | 
O=S(=O)(O)O |  | inactive
